Source: PubChem BioAssay AID1159580 (chemical genetic matrix, 2015)
Out of some 5,500 compounds screened, about 2,000 (36%) were called active. Inconclusive results (about 18%) are left out. Rule as the data show it: active = normalized growth mostly below about 0.91 (no sharp cut-off); inconclusive = no clear call, values can overlap the other calls; inactive = mostly above about 0.92. Some of the results follow.

Experiment: chemical genetic growth profiling, strain panel (AID 1159580);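 also: tested at 20 µM; growth read once vehicle control cultures reached saturation at 30 °C; 1 = growth at the plate median or of vehicle wells; lower values mean less growth of the strain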
Details: S. cerevisiae deletion strains, growth OD
[1] = locus YAL013W, strain DEP1, stronger effect = lower value
[2] = locus YAL040C, strain CLN3, stronger effect = lower value
[3] = locus YCL061C, strain MRC1 (second series), stronger effect = lower value
[4] = locus YDR363W, strain ESC2, stronger effect = lower value
[5] = locus YER002W, strain NOP16, stronger effect = lower value
[6] = locus YNL153C, strain GIM3, stronger effect = lower value
[7] = locus YNL175C, strain NOP13, stronger effect = lower value
[8] = locus YNL197C, strain WHI3, stronger effect = lower value
[9] = locus YNL224C, strain SQS1, stronger effect = lower value
[10] = locus YOR083W, strain WHI5 (second series), stronger effect = lower value
[11] = locus YPL241C, strain CIN2, stronger effect = lower value

Measured: normalized growth

CN=C(N)NCCC[C@H](N)C(=O)O
inactive: [1] 1.02 | [2] 0.993 | [3] 1.03 | [4] 1.04 | [5] 0.992 | locus YMR263W, strain SAP30, stronger effect = lower value 0.99 | [6] 1.02 | [7] 1.01 | [8] 1.01 | [9] 1.01 | [10] 1.01 | [11] 1

COc1cccc2c1[C@@H]1CN(CCCCn3c(=O)[nH]c4c(sc5ncc(-c6ccccc6)nc54)c3=O)C[C@@H]1CO2
inactive: [1] 0.921 | [2] 0.969 | [3] 0.962 | locus YDR150W, strain NUM1, stronger effect = lower value 1.01 | [4] 0.963 | [5] 1.01 | locus YNL128W, strain TEP1, stronger effect = lower value 1.02 | [6] 0.929 | [7] 1.03 | [8] 1 | [9] 1 | [10] 0.93 | [11] 0.984
active: locus YPL055C, strain LGE1, stronger effect = lower value 0.781

Cc1nc(C(F)(F)F)ccc1C(=O)Sc1nnc(-c2ccc(C(F)(F)F)nc2C)o1
inactive: locus YAR019C, strain CDC15, stronger effect = lower value 0.946 | locus YBL105C, strain PKC1, stronger effect = lower value 0.95 | locus YBR135W, strain CKS1, stronger effect = lower value 0.954 | locus YBR136W, strain MEC1, stronger effect = lower value 0.955 | locus YBR160W, strain CDC28, stronger effect = lower value 0.952 | locus YDL017W, strain CDC7, stronger effect = lower value 0.951 | locus YDL028C, strain MPS1, stronger effect = lower value 0.955 | locus YDL101C, strain DUN1, stronger effect = lower value 0.961 | locus YDL108W, strain KIN28, stronger effect = lower value 0.952 | locus YDL132W, strain cdc53, stronger effect = lower value 0.956 | locus YDL214C, strain PRR2, stronger effect = lower value 0.901 | locus YDR052C, strain DBF4, stronger effect = lower value 0.949 | locus YDR054C, strain cdc34, stronger effect = lower value 0.939 | locus YDR226W, strain ADK1, stronger effect = lower value 0.946 | locus YDR477W, strain SNF1, stronger effect = lower value 0.943 | locus YER123W, strain YCK3, stronger effect = lower value 0.858 | locus YER133W, strain GLC7, stronger effect = lower value 0.936 | locus YFL009W, strain cdc4, stronger effect = lower value 0.946 | locus YFL029C, strain CAK1, stronger effect = lower value 0.947 | locus YFR003C, strain YPI1, stronger effect = lower value 0.952 | locus YFR019W, strain FAB1, stronger effect = lower value 0.976 | locus YFR028C, strain CDC14, stronger effect = lower value 0.959 | locus YGR040W, strain KSS1, stronger effect = lower value 0.956 | locus YGR052W, strain FMP48, stronger effect = lower value 0.929 | locus YGR092W, strain DBF2, stronger effect = lower value 0.864 | locus YHR079C, strain IRE1, stronger effect = lower value 0.737 | locus YHR082C, strain KSP1, stronger effect = lower value 0.962 | locus YHR205W, strain SCH9, stronger effect = lower value 0.732 | locus YIL147C, strain SLN1, stronger effect = lower value 0.952 | locus YJL095W, strain BCK1, stronger effect = lower value 0.861 | locus YJL128C, strain PBS2, stronger effect = lower value 0.902 | locus YJL157C, strain FAR1, stronger effect = lower value 0.945 | locus YJR016C, strain ILV3, stronger effect = lower value 0.952 | locus YJR066W, strain TOR1 (second series), stronger effect = lower value 0.716 | locus YJR066W, strain TOR1, stronger effect = lower value 0.935 | locus YKL048C, strain ELM1, stronger effect = lower value 0.937 | locus YKL067W, strain YNK1, stronger effect = lower value 0.893 | locus YKL101W, strain HSL1, stronger effect = lower value 0.886 | locus YKL193C, strain SDS22, stronger effect = lower value 0.949 | locus YKL203C, strain TOR2, stronger effect = lower value 0.989 | locus YLR133W, strain CKI1, stronger effect = lower value 0.924 | locus YLR403W, strain SFP1, stronger effect = lower value 0.945 | locus YML070W, strain DAK1, stronger effect = lower value 0.89 | locus YMR001C, strain CDC5, stronger effect = lower value 0.953 | locus YMR205C, strain PFK2 (second series), stronger effect = lower value 0.918 | locus YMR277W, strain FCP1, stronger effect = lower value 0.951 | locus YNL006W, strain LST8, stronger effect = lower value 0.959 | locus YNL020C, strain ARK1, stronger effect = lower value 0.889 | locus YNL161W, strain CBK1, stronger effect = lower value 0.936 | locus YNL183C, strain NPR1, stronger effect = lower value 0.905 | locus YNL207W, strain RIO2, stronger effect = lower value 0.942 | locus YNL222W, strain SSU72, stronger effect = lower value 0.954 | locus YNL307C, strain MCK1 (second series), stronger effect = lower value 0.868 | locus YOL078W, strain AVO1, stronger effect = lower value 0.949 | locus YOL136C, strain PFK27, stronger effect = lower value 0.876 | locus YOR061W, strain CKA2, stronger effect = lower value 0.887 | locus YOR119C, strain RIO1, stronger effect = lower value 1.02 | locus YOR231W, strain MKK1, stronger effect = lower value 0.802 | locus YOR329C, strain SCD5, stronger effect = lower value 0.953 | locus YPL031C, strain PHO85, stronger effect = lower value 0.94 | locus YPL153C, strain RAD53, stronger effect = lower value 0.963 | locus YPL204W, strain HRR25, stronger effect = lower value 0.934 | locus YPL209C, strain IPL1, stronger effect = lower value 0.95 | locus YPR025C, strain CCL1, stronger effect = lower value 0.949 | locus YPR106W, strain ISR1, stronger effect = lower value 0.951 | locus YPR111W, strain DBF20, stronger effect = lower value 0.919 | strain NNK1, stronger effect = lower value 0.928 | strain TSCII, stronger effect = lower value 0.943
active: locus YHR030C, strain SLT2, stronger effect = lower value 0.617 | locus YLR113W, strain HOG1, stronger effect = lower value 0.515 | locus YPL256C, strain CLN2, stronger effect = lower value 0.605
